Laboratory results published in PubChem BioAssay AID1835 (Johns Hopkins Ion Channel Center, 2009).
Hit rate of the full screen: of about 2,400 compounds, about 750 (31%) were called active. The list shows a part of the results. Unmarked numbers belong to inactive results.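 The calls were made as follows: active = median signal gain over dofetilide-blocked control wells reaching their mean plus 3 SD, so readout 1 at least 0; inactive = the rest.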

target: Voltage-gated inwardly rectifying potassium channel KCNH2 (Homo sapiens) (UniProt Q12809); assay: hERG protection against dofetilide inhibition, confirmation, cell-based, thallium flux, duplicate retest, dofetilide IC70 (AID 1835); conditions: hERG cell line, FluxOR thallium flux, dofetilide-blocked; at 10 µM; hits give high values
Sequence (Q12809 whole entry, looked up): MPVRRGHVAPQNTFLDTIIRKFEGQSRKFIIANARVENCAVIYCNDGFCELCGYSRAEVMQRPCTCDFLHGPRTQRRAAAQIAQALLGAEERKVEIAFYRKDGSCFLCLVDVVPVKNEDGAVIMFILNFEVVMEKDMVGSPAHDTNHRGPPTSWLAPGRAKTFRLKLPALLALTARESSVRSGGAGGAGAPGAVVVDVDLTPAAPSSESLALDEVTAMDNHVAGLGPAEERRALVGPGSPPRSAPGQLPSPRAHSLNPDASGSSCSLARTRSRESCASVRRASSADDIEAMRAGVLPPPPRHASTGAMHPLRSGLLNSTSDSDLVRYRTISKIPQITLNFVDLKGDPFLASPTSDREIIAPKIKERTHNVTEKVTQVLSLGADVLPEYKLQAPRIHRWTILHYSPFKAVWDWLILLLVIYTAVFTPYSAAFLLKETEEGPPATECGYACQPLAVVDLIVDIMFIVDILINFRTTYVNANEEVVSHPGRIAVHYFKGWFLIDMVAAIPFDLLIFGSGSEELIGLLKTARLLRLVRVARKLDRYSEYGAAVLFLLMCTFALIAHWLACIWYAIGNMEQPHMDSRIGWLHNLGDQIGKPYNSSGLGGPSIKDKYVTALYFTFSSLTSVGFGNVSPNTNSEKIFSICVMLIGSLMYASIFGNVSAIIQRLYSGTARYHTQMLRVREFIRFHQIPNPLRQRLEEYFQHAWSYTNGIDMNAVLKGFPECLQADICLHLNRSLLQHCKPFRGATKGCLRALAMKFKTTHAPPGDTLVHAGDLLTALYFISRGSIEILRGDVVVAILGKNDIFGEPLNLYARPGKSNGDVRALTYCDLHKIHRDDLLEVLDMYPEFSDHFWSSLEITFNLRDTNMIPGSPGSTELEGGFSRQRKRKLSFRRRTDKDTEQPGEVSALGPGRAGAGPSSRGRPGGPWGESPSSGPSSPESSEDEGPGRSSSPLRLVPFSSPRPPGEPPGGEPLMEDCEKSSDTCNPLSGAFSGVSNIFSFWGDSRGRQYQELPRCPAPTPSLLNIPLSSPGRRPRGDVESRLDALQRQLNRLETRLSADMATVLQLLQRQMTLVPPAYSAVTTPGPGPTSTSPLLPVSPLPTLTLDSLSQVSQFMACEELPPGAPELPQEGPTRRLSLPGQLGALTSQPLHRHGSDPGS

Point of comparison: `Cc1ccc(/C(O)=C2\C(=O)C(=O)N(Cc3cccnc3)C2c2ccccc2[N+](=O)[O-])cc1` (stereo not given), activity increase over dofetilide control, less the hit threshold -26%. Against it:
- CCN(/N=C/c1ccc(Cl)cc1)c1cc(=O)n(C)c(=O)[nH]1 — higher, -20%
- Cc1noc(C)c1COc1cccc(C(=O)NCc2cccc(Cl)c2)c1 — higher, -18%
- CC(C)C12CN3CC(C(C)C)(CN(C1)C31C(=O)Nc3ccccc31)C2=O (stereo not given) — higher, -24%
- O=C(COc1nsnc1N1CCOCC1)Nc1ccc(Cl)cc1 — higher, -21%
- CC(C)(C)c1csc(NC(=O)C2=COCCO2)n1 — higher, -17%
- CCc1nnc(NC(=O)CCC(=O)N2CCN(C3CCCCC3)CC2)s1 — higher, -22%
- Cc1ccccc1-n1c(SCC(=O)N(C)C2CCS(=O)(=O)C2)nnc1-c1ccncc1 (stereo not given) — higher, -8%
- CCOC(=O)c1sc2nc(C)nc(SCC(=O)N(C)C3CCS(=O)(=O)C3)c2c1C (stereo not given) — higher, -6%
- Nc1nc2c(s1)CCc1c-2cnn1-c1ccccc1 — lower, -46%
- CC(=O)c1ccc(N2CCN(C(=O)Cc3ccccc3)CC2)c(F)c1 — higher, -15%
- COC(=O)Nc1c(-c2ccccc2)nc2ccccn12 — higher, -4%
- CC1=NN(c2nc(-c3ccccc3)cs2)C(=O)C1N=Nc1ccccc1 (stereo not given) — lower, -31%
- O=C(O)C/C(=C\c1cc(Br)cs1)c1nc2ccccc2o1 — higher, -6%
- Cc1cccc(/N=C/c2sc3ccccc3c2O)n1 — higher, -13%
- O=c1c([N+](=O)[O-])c(N2CCCCC2)c2ccccc2n1-c1ccccc1 — higher, -18%
- Oc1ccc2[nH]cnc2c1CN1CCCCC1 — higher, -18%
- CCc1ccc2[nH]c(O)c(N=Nc3nc(-c4ccccc4)cs3)c2c1 — higher, -8%
- Cc1ccccc1OCC(=O)N=Nc1c(O)n(C)c2ccccc12 — higher, -5%
- COC(=O)/C=C1\S/C(=N/N=C/c2ccco2)NC1=O — higher, -10%
- CCOC(=O)c1cnn(-c2nc(SC)nc3sc4c(c23)CCCC4)c1N — higher, -1%
- CCC(=O)N1CCN(c2nc(CC)nc3sc4c(c23)CCCC4)CC1 — lower, -30%
- C=CCSc1nc2sc3c(c2c(=O)n1CC)CCc1ccccc1-3 — higher, -4%
- CC(=O)/C=C1/C(=O)Nc2ccccc21 — lower, -39%
- COc1cc(/C=N/Nc2nc(N3CCCC3)nc(N3CCCC3)n2)ccc1OCc1ccccc1F — lower, -34%
- O=C1CC(C(=O)N2CCOCC2)C2(CCCCC2)O1 (stereo not given) — higher, -19%
- CC1CCN(c2ccc3c(c2)S(=O)(=O)c2ccccc2C3=O)CC1 — lower, -27%
- O=C1c2ccccc2C(=O)N1Cc1nc2ccccc2c(=O)n1CCCn1ccnc1 — higher, -25%
- Cc1ccc(Cl)cc1NC(=S)N/N=C/c1cccc2ccccc12 — higher, -11%
- Fc1ccccc1NC(=S)N/N=C/c1ccccc1Br — higher, -20%
- O=C(CNCC1CCCO1)N1CCCCCC1 (stereo not given) — higher, -11%
- Cc1ccc2c(Cl)cc(Cl)c(OCC(=O)NC3CCS(=O)(=O)C3)c2n1 (stereo not given) — higher, -15%
- CCCCSc1nnc(CCC)n1N — higher, -21%
- O=C(c1ccc(CS(=O)c2cccc(Cl)c2)o1)N1CCCCCC1 (stereo not given) — higher, -7%
- CC(C)(C)NC(=O)CN(C(=O)CS(=O)CC(=O)Nc1ccc(F)cc1)c1cccc(F)c1 (stereo not given) — higher, -13%
- Fc1ccccc1-c1n[nH]c(=S)n1C1CC1 — higher, -4%
- CCC(=O)Nc1cc(=O)[nH]c2ncnn12 — higher, -24%
- Cc1cc(NC(=O)CSc2nnc(Nc3ccccc3)s2)no1 — higher, -11%
- CCCc1nc(SCC(=O)Nc2cc(C)on2)c2ccccc2n1 — higher, -10%
- COc1ccc(C(=O)NN/C(C)=C/C(=O)c2ccccc2)cc1 — the same, -26%
- C/C(=C\C(=O)c1ccncc1)Nc1ccccc1O — higher, -7%
- COc1cccc(C(=O)Nc2cccc(-c3ccc(N4CCOCC4)nn3)c2)c1 — higher, -14%
- Cc1ccc(NC(=O)c2ccc3c(c2)OCO3)cc1Cl — higher, -10%
- COc1ccc(C2/C(=C(/O)c3ccc(Br)cc3)C(=O)C(=O)N2C)cc1 (stereo not given) — higher, -7%
- Cc1ccc(C(=O)n2c(-c3ccccc3)cnc2SCC(=O)Nc2ccc(C)cc2C)cc1 — higher, -8%
- Oc1c(N=NC(=S)Nc2ccccc2F)c2ccccc2n1Cc1cccc(Cl)c1 — higher, -1%
- Cc1cc(NC(=O)Cn2c(=O)n(Cc3ccccc3)c(=O)c3ccccc32)no1 — higher, -7%
- Oc1c(N=NC(=S)Nc2ccccc2F)c2ccccc2n1Cc1ccc(Cl)cc1 — higher, -2%
- CC(C)Oc1ccccc1C1(c2ccccc2)NC(=O)NC1=O (stereo not given) — higher, -16%
- CC(C)NC(=O)Nc1n[nH]c(Nc2ccc(Cl)cc2)n1 — higher, -1%
- O=C1NC(=O)C2(COC(c3cccc([N+](=O)[O-])c3)OC2)S1 (stereo not given) — higher, -12%
- Nc1ccc2nc(-c3cccs3)[nH]c2c1 — higher, -10%
- Cc1cc(C)c(S(=O)(=O)c2ccccc2)c(OC(=O)c2c(F)cccc2Cl)n1 — lower, -30%
- O=C(CCc1ccccc1Cl)Nc1ccc(S(=O)(=O)N2CCOCC2)cc1 — higher, -6%
- CCc1ccc(C(=O)NNC(=O)c2ccc(=O)n(C)n2)cc1 — higher, -5%
- CC(NC(=O)CCNC(=O)c1ccco1)c1ccc(F)cc1 (stereo not given) — higher, -5%
- Cc1ccc(C(C)NC(=S)NC2CCCCC2)cc1C (stereo not given) — higher, -6%
- Cc1ccc(C(=O)NC(C)c2ccc(C)c(C)c2)s1 (stereo not given) — higher, -6%
- CCc1ccccc1N(CC(=O)NC(C)c1ccccc1)S(C)(=O)=O (stereo not given) — higher, -15%
- COc1cccc(C(=O)/C=C/Nc2ccc(S(=O)(=O)Nc3cnc4ccccc4n3)cc2)c1 — higher, -22%
- CCc1nccn1S(=O)(=O)c1ccc2ccc(C)cc2c1 — higher, -15%
- CC1CCN(C(=O)CSc2nnc(CNC(=O)c3ccco3)o2)CC1 — higher, -15%
- COc1ccc(-c2cc(C(=O)N3CCCC3)no2)cc1 — higher, -4%
- O=C(c1cccc2c1-c1ccccc1C2)N1CCCCC1 — higher, -17%
- CC1Oc2ccccc2N(CC(=O)N2CCCCCC2)C1=O (stereo not given) — higher, -19%
- N#CCCn1cc(/C=N/NC(=O)c2ccncc2)c(-c2ccc(F)cc2)n1 — higher, -2%
- CCCn1nnnc1NC(=O)c1cc(Cl)ccc1Cl — higher, -8%
- CCN(CC)C(=S)NC(=O)c1ccc(F)cc1 — higher, -9%
- CN(C)/C=C/C(=O)c1ccc(Cl)cc1Cl — higher, -11%
- CCCN(CC(=O)Nc1ccccc1C)C(=O)CCl — higher, -13%
- O=C(Nc1ccsc1C(=O)O)c1ccccc1Cl — higher, -16%
- Cn1c(CNC(=O)CNC(=O)c2ccc(F)cc2)cc(=O)n(C)c1=O — higher, -15%
- CSc1ccc(C2NN=C(c3ccccc3)S2)cc1 (stereo not given) — higher, -11%
- O=C1C=C(NCCN2CCOCC2)C(=O)c2cnccc21 — higher, -3%
- Cc1ccc(OCCC(=O)OC(C)C(=O)NC2CC2)cc1 (stereo not given) — higher, -12%
- O=c1ccn(Cc2ccc(F)cc2)c2ccnc(C(F)(F)F)c12 — higher, -15%

`CN(C(=O)CSc1ncnc2sc(-c3ccccc3)cc12)C1CCS(=O)(=O)C1` (stereo not given) was tested, and the activity increase over dofetilide control, less the hit threshold was 82% (active).
With `O=C(O)CCSc1ncnc2sc(-c3ccccc3)cc12` the activity increase over dofetilide control, less the hit threshold was 9% (active).
`O=c1c(-c2ccccc2)nc(-c2ccccc2)cn1O` was tested, and the activity increase over dofetilide control, less the hit threshold was 33% (active).
`Cc1nc(-c2ccccc2)cn(O)c1=O` was tested, and the activity increase over dofetilide control, less the hit threshold was 16% (active).
In the case of `Cn1c(O)c(N=Nc2nc(-c3ccccc3)cs2)c2ccccc21`, the activity increase over dofetilide control, less the hit threshold is reported as 65% (active).
With `CCCn1c(SCC(=O)N2CCN(C(C)=O)CC2)nc2sc3c(c2c1=O)CCC3` the activity increase over dofetilide control, less the hit threshold was 20% (active).
With `CCn1c(SC(C)C(=O)O)nc2sc3c(c2c1=O)CCC3` (stereo not given) the activity increase over dofetilide control, less the hit threshold was 7% (active).
`CCn1c(SCC(N)=O)nc2sc3c(c2c1=O)CCCC3` was tested, and the activity increase over dofetilide control, less the hit threshold was 3% (active).
With `S=C(N/N=C/c1ccccc1Cl)Nc1cccc(Cl)c1Cl` the activity increase over dofetilide control, less the hit threshold was 23% (active).
With `CCCCCCCC/C=C\CCCCCCCC(=O)O` the activity increase over dofetilide control, less the hit threshold was 22% (active).
For `CC(C)Oc1c(Cl)cc(CNC(C)(C)CO)cc1Cl`, the activity increase over dofetilide control, less the hit threshold was 1% (active).
`CC(C)(C)c1cc(-c2n[nH]c(=S)n2-c2ccccc2F)n[nH]1` was tested, and the activity increase over dofetilide control, less the hit threshold was 7% (active).
For `Cc1cc(NC(=O)CSc2nc(C3CC3)nc3sc(C)c(C)c23)no1`, the activity increase over dofetilide control, less the hit threshold was 26% (active).
With `C/C(=C\C(=O)c1ccccc1)NNC(=O)c1ccc(Cl)cc1` the activity increase over dofetilide control, less the hit threshold was 3% (active).
For `COc1cccc(C(=O)NNC(=O)C(=O)Nc2ccc(C)c(Cl)c2)c1`, the activity increase over dofetilide control, less the hit threshold was 54% (active).
`COc1ccc(C(=O)NNC(=O)C(=O)Nc2ccc(C)c(Cl)c2)cc1` was tested, and the activity increase over dofetilide control, less the hit threshold was 86% (active).
With `COc1cccc(C(=O)NNC(=O)C(=O)Nc2cccc(Cl)c2C)c1` the activity increase over dofetilide control, less the hit threshold was 50% (active).
In the case of `Oc1c(N=NC(=S)Nc2ccccc2F)c2ccccc2n1Cc1ccccc1`, the activity increase over dofetilide control, less the hit threshold is reported as 36% (active).
`Cc1c(Cl)cccc1NC(=S)N=Nc1c(O)n(CN2CCOCC2)c2ccccc12` was tested, and the activity increase over dofetilide control, less the hit threshold was 18% (active).
In the case of `Cc1cccc(Cn2c(O)c(N=NC(=S)Nc3ccccc3F)c3ccccc32)c1`, the activity increase over dofetilide control, less the hit threshold is reported as 4% (active).
With `Oc1c(N=NC(=S)Nc2ccccc2F)c2ccccc2n1Cc1ccc(F)cc1` the activity increase over dofetilide control, less the hit threshold was 32% (active).
With `CCc1ccc(C(C)NC(=O)c2ccc(F)cc2)cc1` (stereo not given) the activity increase over dofetilide control, less the hit threshold was 4% (active).
`CCc1ccc(C(C)NC(=O)C2CCCC2)cc1` (stereo not given) was tested, and the activity increase over dofetilide control, less the hit threshold was 1% (active).
For `Cc1ccc(C(C)NC(=O)C2CCCC2)cc1C` (stereo not given), the activity increase over dofetilide control, less the hit threshold was 4% (active).
In the case of `O=C(c1csc(Nc2ccccc2Cl)n1)N1CCCC1`, the activity increase over dofetilide control, less the hit threshold is reported as 6% (active).
`CCCN(CCC)C(=S)NC(=O)c1ccc(Cl)cc1Cl` was tested, and the activity increase over dofetilide control, less the hit threshold was 60% (active).
In the case of `CCCCN(CCCC)C(=S)NC(=O)c1ccccc1Cl`, the activity increase over dofetilide control, less the hit threshold is reported as 83% (active).
For `CCN(CC)C(=S)NC(=O)c1ccc(Cl)cc1Cl`, the activity increase over dofetilide control, less the hit threshold was 11% (active).
In the case of `O=c1cc(-c2ccccc2)cc(-c2ccccc2)n1O`, the activity increase over dofetilide control, less the hit threshold is reported as 22% (active).
